Laboratory results from PubChem BioAssay (NCATS).
Values joined by “and” are separate entries in the source; they are usually repeats but may differ in a detail not shown here. Equal values may be shown once. Records with an inconclusive call do not appear. Active and inactive are the calls of the source. Unless noted, calls follow the shape of the dose curve; as a rule, active = well fitted curve in the direction sought with a large enough effect; inconclusive = small, poorly fitted or top-dose-only effect, or another doubt; inactive = no such curve, though single readings can be large; an effect the other way counts as inactive or inconclusive.

Key:
[1] = target: Catechol O-methyltransferase (Homo sapiens) (UniProt P21964); experiment: Confirmatory Screen for Target Class Profiling of Small Molecule Inhibitors of Methyltransferases (AID 1745852; calls by dose curve; also: potency is read from the fitted curve at half-maximal effect; as to activity change, negative = inhibition: % is scaled to controls: 0 for no effect and ±100 for the full control effect); conditions: MTase-Glo luminescence, SAH detection, recombinant enzyme; measured here: COMT max response; stronger effect = lower value
[2] = target: Guanidinoacetate N-methyltransferase (Homo sapiens) (UniProt Q14353); experiment: as above; conditions: MTase-Glo luminescence, SAH detection, recombinant enzyme; activity change, negative = inhibition: at 57.3 µM (top of the series) unless noted; series mostly up to 57.3 µM
[3] = target: Nicotinamide N-methyltransferase (Homo sapiens) (UniProt P40261); experiment: as above; conditions: MTase-Glo luminescence, SAH detection, recombinant enzyme; measured here: NNMT max response; stronger effect = lower value
[4] = target: Phenylethanolamine N-methyltransferase (Homo sapiens) (UniProt P11086); experiment: as above; conditions: MTase-Glo luminescence, SAH detection, recombinant enzyme; measured here: PNMT max response; stronger effect = lower value
[5] = target: Glutathione peroxidase 1 (Homo sapiens) (UniProt P07203); experiment: Primary qHTS Assay for Inhibitors of Recombinant Selenoprotein Glutathione Peroxidase 1 (GPX1) (AID 1845191); conditions: recombinant GPX1, GR-coupled NADPH fluorescence, 15 min; series mostly up to 48.8 µM; also: nearly all actives have a fitted effect of over 65% in size; as to activity, negative = inhibition: % is scaled to controls: 0 for no effect and ±100 for the full control effect
Summary of the method: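 GR-coupled assay: compounds preincubated 30 min at room temperature with GPX1, then reaction started with CHP; final 10 nM GPX1, 1 mM GSH, 0.5 mM CHP, 0.5 mM NADPH, 100 nM GR, 0.01% BSA, pH 7.5 Tris buffer. NADPH fluorescence (340/450 nm) read at 0 and 15 min.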

[6] = target: Phospholipid hydroperoxide glutathione peroxidase GPX4 (Homo sapiens) (UniProt P36969); experiment: Primary qHTS Assay for Inhibitors of Recombinant Selenoprotein Glutathione Peroxidase 4 (GPX4) (AID 1845192); conditions: recombinant GPX4, GR-coupled NADPH fluorescence, 15 min; series mostly up to 50 µM; also: nearly all actives have a fitted effect of over 65% in size; as to activity change, negative = inhibition: % is scaled to controls: 0 for no effect and ±100 for the full control effect
Summary of the method: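 GR-coupled assay: recombinant GPX4 preincubated 30 min with compound at room temperature; final 200 nM GPX4, 1 mM GSH, 0.5 mM cumene hydroperoxide, 0.5 mM NADPH, 100 nM GR, 0.01% BSA, pH 7.5 Tris. NADPH fluorescence (340/450 nm) read at 0 and 15 min.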

[7] = target: Luciferin 4-monooxygenase (Photinus pyralis) (UniProt P08659); experiment: Primary firefly luciferase (FLuc) qHTS assay for identification of artifact compounds. (AID 1845220); conditions: purified firefly luciferase, luminescence, 5 min; series mostly up to 54.1 µM; also: nearly all actives have a fitted effect of over 60% in size;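 as to activity change, negative = inhibition: plate controls were DMSO vehicle for no effect and no enzyme for full effect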
Summary of the method: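 D-luciferin and ATP (10 uM each, final) in Tris acetate buffer pH 7.6 were incubated with compounds for 15 min at room temperature. The reaction was started with 10 nM Photinus pyralis luciferase and luminescence read after 5 min. Percent inhibition was fitted to a 4-parameter Hill equation.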

[8] = system: Nanoluciferase (engineered Oplophorus gracilirostris luciferase); experiment: Primary Nanoluciferase (NLuc) qHTS assay for identification of artifact compounds. (AID 1845222); conditions: NLuc-conditioned medium, Nano-Glo luminescence, 5 min; series mostly up to 54.1 µM;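 also: 0% = DMSO and -100% = no enzyme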
Summary of the method: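 Diluted conditioned medium from NLuc-expressing S16 cells treated with compounds for 15 min at room temperature, then Nano-Glo substrate added; luminescence read after 5 min. Percent inhibition versus no-enzyme and DMSO controls fitted to 4-parameter Hill equation.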

[9] = Primary fluorescence-based thiol-reactive (MSTI) qHTS assay for identification of artifact compounds. (AID 1845221); conditions: MSTI thiol-reactivity probe, 1 h; series mostly up to 53.8 µM; also: nearly all actives have a fitted effect of over 65% in size; also: potency is read from the fitted curve at half-maximal effect;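 as to activity change, negative = thiol reactive: thiol-reactive compounds lower the probe fluorescence signal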
Summary of the method: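 MSTI probe at 4 uM final in 2% DMSO/PBS pH 7.4; compounds, 1 h at room temperature in dark. Fluorescence Ex/Em 525/598 nm, normalised to Acetyl-MSTI and MSTI, fitted to 4-parameter Hill.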

Chain of Catechol O-methyltransferase (Homo sapiens) (P21964 whole entry, looked up): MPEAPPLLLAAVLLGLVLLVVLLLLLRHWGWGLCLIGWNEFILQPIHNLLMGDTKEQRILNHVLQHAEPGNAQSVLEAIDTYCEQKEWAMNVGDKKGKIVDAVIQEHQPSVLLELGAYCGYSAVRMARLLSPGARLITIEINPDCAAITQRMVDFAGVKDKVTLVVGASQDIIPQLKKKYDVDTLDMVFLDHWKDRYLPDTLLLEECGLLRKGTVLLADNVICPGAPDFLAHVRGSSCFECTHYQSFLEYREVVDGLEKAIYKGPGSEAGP
Chain of Nicotinamide N-methyltransferase (Homo sapiens) (P40261 whole entry, looked up): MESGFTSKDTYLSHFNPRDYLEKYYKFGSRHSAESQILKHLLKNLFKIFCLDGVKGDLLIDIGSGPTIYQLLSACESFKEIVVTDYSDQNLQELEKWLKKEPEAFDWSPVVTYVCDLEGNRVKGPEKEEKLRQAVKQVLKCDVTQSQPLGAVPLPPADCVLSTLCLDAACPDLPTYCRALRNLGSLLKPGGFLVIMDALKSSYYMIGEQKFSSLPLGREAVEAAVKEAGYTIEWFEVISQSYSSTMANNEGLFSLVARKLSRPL
Chain of Glutathione peroxidase 1 (Homo sapiens) (P07203 whole entry, looked up): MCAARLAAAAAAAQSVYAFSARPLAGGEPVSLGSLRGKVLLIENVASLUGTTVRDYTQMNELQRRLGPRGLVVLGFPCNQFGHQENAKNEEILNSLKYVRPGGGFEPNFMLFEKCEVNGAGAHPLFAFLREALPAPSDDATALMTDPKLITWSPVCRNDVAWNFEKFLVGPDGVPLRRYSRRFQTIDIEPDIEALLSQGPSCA
Chain of Phenylethanolamine N-methyltransferase (Homo sapiens) (P11086 whole entry, looked up): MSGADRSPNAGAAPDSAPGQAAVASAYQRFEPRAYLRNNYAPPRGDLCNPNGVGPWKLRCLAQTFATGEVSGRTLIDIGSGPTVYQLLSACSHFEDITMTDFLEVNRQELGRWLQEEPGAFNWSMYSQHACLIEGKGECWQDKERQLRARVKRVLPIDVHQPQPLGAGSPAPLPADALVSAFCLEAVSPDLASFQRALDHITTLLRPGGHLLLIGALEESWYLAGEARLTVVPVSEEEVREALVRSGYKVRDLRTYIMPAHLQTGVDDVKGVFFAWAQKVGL
Chain of Phospholipid hydroperoxide glutathione peroxidase GPX4 (Homo sapiens) (P36969 whole entry, looked up): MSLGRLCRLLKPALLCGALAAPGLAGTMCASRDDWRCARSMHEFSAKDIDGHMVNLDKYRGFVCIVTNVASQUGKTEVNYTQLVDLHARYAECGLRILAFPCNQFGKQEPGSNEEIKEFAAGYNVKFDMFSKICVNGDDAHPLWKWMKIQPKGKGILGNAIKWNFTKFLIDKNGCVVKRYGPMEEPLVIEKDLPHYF

| Compound | activity [1] | activity change, negative = inhibition [2] | activity [3] | activity [4] | Potency [5] | Potency [6] | Potency [7] | Potency [8] | Potency [9] | activity change, negative = inhibition [7] | activity change, negative = thiol reactive [9] | activity, negative = inhibition [8] | Potency [2] |
| --- | --- | --- | --- | --- | --- | --- | --- | --- | --- | --- | --- | --- | --- |
| COc1cc(C(O)C(CO)Oc2ccc(CCCO[C@@H]3O[C@@H](C)[C@H](O)[C@@H](O)[C@H]3O)cc2OC)ccc1O (stereo partly drawn) | -72.8% | -3.44% [at 29.8 µM] | -3.89% | -4.24% | inactive | inactive | inactive | inactive | – | – | – | – | – |
| O=C(O[C@@H]1O[C@H](CO)[C@@H](O)[C@H](O)[C@H]1O)c1c(O)cc(O)cc1/C=C/c1ccccc1 | -66.4% | 2.61% [at 29.8 µM] | -2.64% | -9.3% | inactive | inactive | inactive | inactive | 7.33 µM (active) | – | – | – | – |
| CC1(C)CCC2(C(=O)OC3OC(COC4OC(CO)C(O)C(O)C4O)C(O)C(O)C3O)CCC3(C)C(=CCC4C5(C)CCC(O)C(C)(C(=O)O)C5CCC43C)C2C1O (stereo not drawn) | -59.6% | 2.03% [at 19.1 µM] | -5.22% | -5.74% | inactive | inactive | – | – | – | 2.78% [at 11.6 µM] (inactive) | 16.4% [at 11.5 µM] (inactive) | 2.66% [at 11.6 µM] (inactive) | – |
| CC1(C)CC[C@]2(C(=O)O[C@@H]3O[C@H](CO)[C@@H](O)[C@H](O)[C@H]3O)CC[C@]3(C)C(=CCC4[C@@]5(C)C[C@@H](O)[C@H](O)C(CO)(CO)C5CC[C@]43C)C2[C@@H]1O (stereo partly drawn) | -77.5% | 0% [at 19.1 µM] | 0% | 4.05% | inactive | inactive | inactive | inactive | inactive | – | – | – | – |
| COc1cc(C2Oc3c(OC)cc(/C=C/C(=O)OC[C@H]4O[C@@H](OC(C)(C)C(=O)O)[C@H](O)[C@@H](O)[C@@H]4O)cc3C2CO)ccc1O (stereo partly drawn) | -69.3% | -2.88% [at 19.1 µM] | -0.56% | -7.93% | inactive | inactive | inactive | inactive | inactive | – | – | – | – |
| CCN(c1cc(C#CCN2CCOCC2)cc(C(=O)NCc2c(C)cc(C)[nH]c2=O)c1C)C1CCC(N(C)CCOC)CC1 (stereo not drawn) | 15% | 3.71% | -20.4% | 4.61% | inactive | inactive | inactive | inactive | inactive | – | – | – | – |
| CC(C)N(C[C@H]1O[C@@H](n2cnc3c(N)ncnc32)[C@H](O)[C@@H]1O)C1CC(CCc2nc3ccc(C(C)(C)C)cc3[nH]2)C1 (stereo partly drawn) | -14.6% and -12.5% | -3.18% | -85.8% and -82.8% | -90.9% and -89.3% | inactive | inactive | inactive | inactive | – | – | – | – | 30.4 µM (active) |
| CCOc1ccc(-c2ccc(Cn3c(CC(C)(C)C(=O)O)c(SC(C)(C)C)c4cc(OCc5ccc(C)cn5)ccc43)cc2)cn1 | -2.5% and 0.78% | -0.671% | -21.6% and -9.46% | -31.2% and -7.43% | inactive | inactive | inactive | inactive | inactive | – | – | – | inactive |
| C=C[C@](C)(CC/C=C(\C)C(=O)O)O[C@@H]1OC[C@H](O)[C@H](O)[C@H]1O | -82.9% | -1.98% | -0.767% | 0.753% | inactive | inactive | inactive | inactive | 7.36 µM (active) | – | – | – | – |
| CC1=CC(=O)CC(C)(C)C1(O)CCC(C)O (stereo not drawn) | -75.7% | 2.94% | 0% | 4.65% | inactive | inactive | inactive | inactive | – | – | – | – | – |
| CN1CCC(c2c[nH]c3ccc(NC(=O)c4ccc(F)cc4)cc23)CC1 | -8.83% | -10.4% | -3.82% | -4.53% | inactive | inactive | inactive | inactive | – | – | – | – | – |
| COc1cc(/C=C/C(=O)O[C@H]2[C@H](OC(=O)/C=C/c3cc(OC)c(O)c(OC)c3)O[C@H](CO[C@@H]3O[C@H](CO)[C@@H](O)[C@H](O)[C@H]3O)[C@@H](O)[C@@H]2O)ccc1O | -52.5% | 0.645% [at 19.1 µM] | -4.49% | -4.24% | inactive | inactive | inactive | inactive | inactive | – | – | – | – |
| CC1=CC(=O)C2C(C)(C)CCCC2(C)C12CCC1(COC(=O)C1)O2 (stereo not drawn) | -85.5% | 2.41% | -1.78% | 3.04% | inactive | inactive | inactive | inactive | 7.36 µM (active) | – | – | – | – |
| Cc1[nH]cnc1C1CCN(c2nc3cccc4c3n2CCC4=O)CC1 | 1.4% | 0.0241% | -9.9% | 1.15% | inactive | inactive | – | inactive | inactive | – | – | – | – |
